Our source for the growth values is PubChem BioAssay (NCI).

Each structure is given as a SMILES string. The panel holds about 83,000 compounds, 20% with a hit somewhere; the sample as a whole holds those more often.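 For each line, cells grew in 96-well plates with the test compound present at a single concentration for 48 hours.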 A number with no mark means an inactive call. Active and inactive are the calls of the source. Rule for the calls: active = growth percent below 10; inactive = the rest.

The subject of the assay is OVCAR-3 ovarian. The assay can be described thus: NCI-60 one-dose screen, 48 h (100 = growth as untreated, 0 = no growth, -100 = all killed). The note with it: 10 µM unless noted.
As to `COc1cc(NC(C)CN(CC(C)C)C(C)C)c2ncccc2c1` (stereo not given), the growth was 92.9%.

With `Nc1c2c(nc3ccc(Cl)cc13)CC(c1ccccc1)CC2=O` (stereo not given), the growth was 20.6%. Consider `COC(=O)[C@]12CC[C@@H](C)[C@H](C)[C@@H]1C1=CC[C@@H]3[C@@]4(C)C[C@@H](O)[C@H](O)[C@@](C)(CO)C4=CC[C@@]3(C)[C@]1(C)CC2`, for which the growth is -61.8% (active).

Regarding `CCC1C(=O)COC1=O` (stereo not given), the growth is 109%. Under `C=C(C)[C@@H]1CC[C@]2(C)[C@H](CC=C3[C@@H]4CC(C)(C)CC[C@]4(C(=O)OC)CC[C@]32C)[C@@]1(C)CC/C(N)=N/O` stands 67.2%; under `O=C(/C=C/c1cccc2ccccc12)Nc1ncc(Cc2ccccc2)s1`, -17.8% (active). In the case of `N#Cc1c(-c2ccc(O)cc2)c2c(N)nn(-c3ccccc3)c2[nH]c1=O` it was 110%.

Take `COc1ccc(-c2c(-c3nc4ccc(N5CCOCC5)cc4[nH]3)[nH]c(C)c2C(C)=O)cc1`: the growth is 46%. In the case of `c1ccc(-c2nc(Nc3ccc(-c4nc5ccccc5[nH]4)cc3)nc(N3CCOCC3)n2)cc1` it was -73.4% (active); in that of `Cc1cc2nc3c4cc(Cl)ccc4n(CCN(C)C)c3nc2cc1C`, 32.9%.

Consider `Cc1cc(N2CCOCC2)nc(N(CCCNc2ccnc3cc(Cl)ccc23)Cc2ccco2)n1`, for which the growth was 2.02% (active). In the case of `Cc1cc(N(CCNc2ccnc3cc(Cl)ccc23)Cc2ccco2)nc(Cl)n1` it was -89.5% (active); in that of `COc1ccc(/C=C/C(=O)NCCO)cc1`, 101%; in that of `O=C1NC(c2ccc(Cl)c(Cl)c2)=C/C1=C\c1ccccc1`, 50.8%. In the case of `N#C/C(=C\c1ccc(-c2ccccc2)o1)c1nc(-c2ccco2)cs1` it was 78.7%; in that of `C=C1C(=O)O[C@H]2[C@H]1CC/C(COC(=O)NCc1c[nH]c3ccccc13)=C\CC[C@@]1(C)O[C@@H]21`, 2.08% (active). Under `Cn1cc(-c2csc(-c3cn(CCN)c4ccccc34)n2)c2cccnc21` stands 45.5%; under `C=C(C)[C@@H]1CC[C@]2(C)[C@H](CC[C@@H]3[C@H]4[C@H]5OC[C@@]4(CCC5(C)C)CC[C@]32C)[C@@]1(C)CCCN`, 76.6%. Regarding `CC[C@]12C=CCN3CC[C@@]4(c5cc([C@H]6CCC(=O)N6)c(OC)cc5N(C)[C@H]4[C@@](O)(C(=O)OC)[C@@H]1OC(C)=O)[C@@H]32`, the growth is 112% [2.5 µM]. In the case of `COc1cc2c(cc1-c1c(C)noc1C)ncc1nc(C3CCCCC3)n([C@@H](C)COC(F)F)c12` it was 35.6%; in that of `COc1ccc(/C=C(\C#N)c2cc3ccccc3n2S(C)(=O)=O)cc1`, 94.8%.

Turning to `CCc1cccc(CC)c1NC(=O)c1sc2nc3c(cc2c1N)CCCC3`, the growth was 54.6%.

In the case of `O=C1CCC/C=C\C[C@H]2C=C(Cl)C(=O)/C2=C/C[C@H](CCCCC(F)(F)F)OC(=O)CCC/C=C\C[C@H]2C=C(Cl)C(=O)/C2=C/C[C@H](CCCCC(F)(F)F)O1`, the growth is -81.3% [7.5 µM] (active). In the case of `COc1cc(-c2cc3ncccc3c3nc(N)c4cccnc4c23)cc(OC)c1OC` it was 15.1%.

For the compound `COC(=O)[C@]12CC[C@@H](C)[C@H](C)[C@@H]1C1=CC[C@@H]3[C@@]4(C)C[C@@H](OC(C)=O)[C@H](O)[C@@](C)(CO)[C@@H]4[C@H](O)C[C@@]3(C)[C@]1(C)CC2`, the growth was -85% (active). Under `Cc1ccc(N(CC(=O)Nc2ccc(S(=O)(=O)NC3CCN(C)CC3)cc2)S(=O)(=O)c2ccc(Cl)cc2)cc1` stands 72.5%. Under `N#CC1=C(N)Oc2ccc3ccccc3c2C1c1ccccc1` (stereo not given) stands 18.4%; under `COc1ccc(C(=O)/C=C/c2cc(-c3cc(OC)c(OC)c(OC)c3)n[nH]2)cc1OC`, -55.3% (active). Under `Cn1c(/C(C#N)=C/c2ccc3ccccc3c2)cc2ccccc21` stands -0.996% (active). For `CCN(CC)c1ccc(/C=C/c2cc(C)c3ccccc3n2)cc1`, the growth is 37.1%.
